# Test results from PubChem BioAssay (NCI).
# About 83,000 compounds went through this panel and 20% of them were active in at least one assay; those are over-represented in the sample as a whole.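 Treatment: one concentration, 48 hours, 96-well format. Scoring: percent growth, with anything below 10 considered active.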 Unmarked numbers belong to inactive results. The source made the active and inactive calls.
# Columns and labels:
# Assay in all cases: NCI-60 one-dose screen, 48 h (100 = growth as untreated, 0 = no growth, -100 = all killed)
# [1] = tested on: DU-145 prostate; conditions: 10 µM unless noted
# [2] = tested on: K-562 leukemia; conditions: 10 µM unless noted
# [3] = tested on: MALME-3M melanoma; conditions: 10 µM unless noted
# [4] = tested on: RXF 393 renal; conditions: 10 µM unless noted
# [5] = tested on: SF-268 CNS; conditions: 10 µM unless noted
# [6] = tested on: SF-295 CNS; conditions: 10 µM unless noted
# [7] = tested on: SF-539 CNS; conditions: 10 µM unless noted
# [8] = tested on: UACC-257 melanoma; conditions: 10 µM unless noted
# [9] = tested on: M14 melanoma; conditions: 10 µM unless noted
# [10] = tested on: HCT-15 colon; conditions: 10 µM unless noted
# [11] = tested on: HT29 colon; conditions: 10 µM unless noted
# [12] = tested on: SNB-75 CNS; conditions: 10 µM unless noted
# [13] = tested on: SNB-19 CNS; conditions: 10 µM unless noted
# [14] = tested on: U251 CNS; conditions: 10 µM unless noted
# [15] = tested on: PC-3 prostate; conditions: 10 µM unless noted
# [16] = tested on: SK-MEL-5 melanoma; conditions: 10 µM unless noted
# [17] = tested on: UACC-62 melanoma; conditions: 10 µM unless noted
# [18] = tested on: LOX IMVI melanoma; conditions: 10 µM
# [19] = tested on: SK-MEL-28 melanoma; conditions: 10 µM unless noted
# [20] = tested on: MDA-MB-231 breast; conditions: 10 µM unless noted
SMILES,growth [1],growth [2],growth [3],growth [4] [%],growth [5],growth [6],growth [7],growth [8],growth [9],growth [10],growth [11],growth [12],growth [13],growth [14],growth [15],growth [16],growth [17],growth [18],growth [19],growth [20]
O=C(/C(Cl)=N/O)c1ccc(-c2ccccc2)cc1,109%,63.8%,24.8%,95.4,101%,104%,96.4%,99.7%,96.7%,94.5%,80.1%,113%,105%,96.1%,98.6%,98.7%,97.9%,-41.5% (active),110%,
O=[n+]1c2ccccc2n([O-])c2cc(Cl)ccc21,94.9%,45.3%,85.1%,,28.1%,63.5%,53.1%,80.7%,104%,43.7%,74.1%,50.7%,94.2%,,50.2%,,81%,,99.2%,87.6%
O=C1C=C(Cl)C(=O)c2ccccc21,118%,24.2%,85.1%,,93.2%,97.4%,109%,96.2%,107%,98.9%,119%,71.4%,97.4%,,81.7%,,98.2%,,116%,69.1%
COc1ccc(C(Cn2ccnc2)Sc2ccc(Cl)c(Cl)c2)cc1 (stereo unspecified),100%,56.2%,96.1%,,90.9%,,95.6%,92.1%,71.6%,79.7%,59.6%,89.2%,98.6%,,63.1%,66.5%,77.6%,84.4%,85.3%,79.1%
CC1CC(C)(C)OB(OC(C)CC(C)(C)OB2OC(C)CC(C)(C)O2)O1 (stereo unspecified),102%,96.1%,111%,116,102%,105%,104%,94.8%,-55.3% (active),104%,99.2%,115%,104%,94.2%,97.5%,101%,106%,93.7%,104%,
CCC[CH2][Sn]1([CH2]CCC)[O]C2C(CO)OC(n3ccc(N)nc3=O)C2[O]1 (stereo unspecified),2.15% (active),-17.7% (active),-71.7% (active),,-89.2% (active),,-64.2% (active),-87.3% (active),,-59.3% (active),-69.8% (active),-21.2% (active),28.4%,,-11.3% (active),-72.1% (active),-89% (active),-57% (active),-90.3% (active),-68.8% (active)
CCCCCCC1N=C(N)N=C(N)N1c1cccc(Cl)c1 (stereo unspecified),34.3%,20.1%,40.9%,,19.6%,13.8%,5.72% (active),63.9%,,84.2%,17.9%,-0.752% (active),26.9%,33.6%,29.3%,28.3%,,17.1%,40%,68%
CCCCOS(=O)(=O)c1ccccc1,112%,106%,94.5%,,105%,120%,102%,106%,112%,102%,104%,85.9%,103%,104%,101%,117%,,97.1%,126%,106%
CC(=O)C1Cc2ccccc2C1=O (stereo unspecified),106%,116%,94.3%,,103%,100%,99.6%,89.8%,109%,108%,104%,70.8%,98%,103%,94.7%,103%,,94.4%,115%,98.8%
N#CC1c2ccccc2C=CN1C(=O)CCCl (stereo unspecified),77.7%,32.3%,5.05% (active),,104%,,104%,79.9%,,84.9%,78.3%,75.9%,107%,,104%,101%,106%,32.6%,105%,103%
CCCCCCCCCCCCN1C(C)=CS/C1=C\C=C\c1scc(C)[n+]1CCCCCCCCCCCC,43%,4.52% (active),29.9%,,40.3%,-21.5% (active),44.4%,-14.2% (active),30.5%,56.6%,11%,34.3%,40.2%,,3.86% (active),-83.9% (active),5.41% (active),25.9%,47.2%,20.2%
Cc1nc([N+](=O)[O-])c(Sc2nncc(-c3ccccc3)n2)n1C,67.3%,89.7%,-7.36% (active),,93.5%,144%,106%,29.8%,88.2%,68%,84.5%,76.6%,116%,79.4%,98.1%,96%,82.2%,82.2%,89.1%,92.6%
Oc1ccccc1N=Cc1ccccc1,83.5%,48.6%,95.6%,117,89.9%,111%,108%,94.3%,87.6%,58.5%,102%,132%,93.7%,89.9%,36.5%,65.2%,98.8%,54.7%,119%,
Oc1ccc(Cl)cc1C(c1cc(Cl)ccc1O)C(Cl)(Cl)Cl,-47.8% (active),4.51% (active),11.9%,,20.2%,10.1%,31.4%,72.1%,0.872% (active),3.95% (active),4.03% (active),4.39% (active),24%,11.8%,6.26% (active),29.1%,,-62.8% (active),38.8%,-63.6% (active)
COc1cc(OC)c(/C=C/c2c3ccccc3cc[n+]2C)c(OC)c1,36.5%,5.35% (active),33.3%,,26.3%,-32.3% (active),31.9%,-16.7% (active),41.7%,97.9%,1.89% (active),12.3%,35.8%,,19.2%,-14% (active),15.7%,-39.1% (active),30.1%,42.4%
CCCCCCCCCCCC[N+]1(CCCCCCCCCCCC)CCCC(C)C1 (stereo unspecified),-83.8% (active),-79.1% (active),-75.1% (active),,-87.7% (active),-77.1% (active),-99.6% (active),-96.2% (active),-97.3% (active),-55.6% (active),-91.8% (active),-88.3% (active),-96.5% (active),-61% (active),-93.7% (active),-100% (active),-77.9% (active),-80% (active),-91.2% (active),-82.6% (active)
COC(=O)c1cc([N+](=O)[O-])cc([N+](=O)[O-])c1Cl,66.1%,15.2%,49.5%,91.4,,101%,102%,70.4%,20.5%,-4.09% (active),-85.2% (active),90.4%,104%,9.52% (active),97%,107%,90.6%,57.7%,108%,105%
CCOC(=O)NC(/C=C/c1ccccc1)NC(=O)OCC,109%,107%,109%,121,101%,104%,98.9%,98.3%,103%,105%,101%,96.6%,98.4%,94.5%,96.9%,106%,97.7%,99.8%,105%,
